Laboratory results as given in ChEMBL document CHEMBL3988442, “University of Dundee, Small-Polar-MMV Screening Library” (2021).
For some assays here: Measured potencies and affinities stand elsewhere.

How the values were obtained:
Parameters in all cases: scale not given: direction of the effect not stated beside the values
[1] = molecular target: Protein translocase subunit SecA (Escherichia coli (strain K12)) (UniProt P10408); experiment: Assay to Identify E. coli SecA ATPase Inhibitors; type: functional; details: 30 µM
Chain of Protein translocase subunit SecA (Escherichia coli (strain K12)) (P10408 whole entry): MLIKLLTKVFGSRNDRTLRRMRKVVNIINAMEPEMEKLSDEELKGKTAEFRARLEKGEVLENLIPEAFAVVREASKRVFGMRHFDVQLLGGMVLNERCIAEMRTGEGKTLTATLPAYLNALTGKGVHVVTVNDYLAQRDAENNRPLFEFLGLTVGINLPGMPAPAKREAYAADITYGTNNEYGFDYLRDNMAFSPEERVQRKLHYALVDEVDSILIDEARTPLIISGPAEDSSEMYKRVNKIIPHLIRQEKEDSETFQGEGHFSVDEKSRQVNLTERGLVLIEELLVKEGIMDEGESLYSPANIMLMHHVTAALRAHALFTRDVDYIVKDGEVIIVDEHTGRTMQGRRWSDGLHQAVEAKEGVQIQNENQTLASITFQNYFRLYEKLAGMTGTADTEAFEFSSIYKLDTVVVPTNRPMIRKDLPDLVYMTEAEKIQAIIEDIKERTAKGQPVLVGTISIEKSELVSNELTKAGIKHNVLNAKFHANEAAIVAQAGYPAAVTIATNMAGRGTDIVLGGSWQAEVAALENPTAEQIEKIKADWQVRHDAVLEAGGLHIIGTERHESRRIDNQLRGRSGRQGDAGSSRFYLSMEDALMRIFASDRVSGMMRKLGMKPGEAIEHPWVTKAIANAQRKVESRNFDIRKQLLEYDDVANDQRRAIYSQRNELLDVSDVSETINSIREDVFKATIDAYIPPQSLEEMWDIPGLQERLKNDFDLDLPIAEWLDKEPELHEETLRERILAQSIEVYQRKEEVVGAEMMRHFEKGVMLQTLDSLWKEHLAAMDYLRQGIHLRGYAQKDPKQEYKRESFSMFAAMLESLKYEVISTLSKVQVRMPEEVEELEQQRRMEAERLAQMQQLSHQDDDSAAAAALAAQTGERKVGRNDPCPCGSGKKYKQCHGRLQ

[2] = molecular target: T1, Ubiquitin-activating enzyme e1, putative (Leishmania donovani (strain BPK282A1)) (UniProt E9BSI1); experiment: Leishmania donovani Ubiquitin Activating Enzyme (LdE1); type: functional; details: 30 µM
T1 sequence (whole entry): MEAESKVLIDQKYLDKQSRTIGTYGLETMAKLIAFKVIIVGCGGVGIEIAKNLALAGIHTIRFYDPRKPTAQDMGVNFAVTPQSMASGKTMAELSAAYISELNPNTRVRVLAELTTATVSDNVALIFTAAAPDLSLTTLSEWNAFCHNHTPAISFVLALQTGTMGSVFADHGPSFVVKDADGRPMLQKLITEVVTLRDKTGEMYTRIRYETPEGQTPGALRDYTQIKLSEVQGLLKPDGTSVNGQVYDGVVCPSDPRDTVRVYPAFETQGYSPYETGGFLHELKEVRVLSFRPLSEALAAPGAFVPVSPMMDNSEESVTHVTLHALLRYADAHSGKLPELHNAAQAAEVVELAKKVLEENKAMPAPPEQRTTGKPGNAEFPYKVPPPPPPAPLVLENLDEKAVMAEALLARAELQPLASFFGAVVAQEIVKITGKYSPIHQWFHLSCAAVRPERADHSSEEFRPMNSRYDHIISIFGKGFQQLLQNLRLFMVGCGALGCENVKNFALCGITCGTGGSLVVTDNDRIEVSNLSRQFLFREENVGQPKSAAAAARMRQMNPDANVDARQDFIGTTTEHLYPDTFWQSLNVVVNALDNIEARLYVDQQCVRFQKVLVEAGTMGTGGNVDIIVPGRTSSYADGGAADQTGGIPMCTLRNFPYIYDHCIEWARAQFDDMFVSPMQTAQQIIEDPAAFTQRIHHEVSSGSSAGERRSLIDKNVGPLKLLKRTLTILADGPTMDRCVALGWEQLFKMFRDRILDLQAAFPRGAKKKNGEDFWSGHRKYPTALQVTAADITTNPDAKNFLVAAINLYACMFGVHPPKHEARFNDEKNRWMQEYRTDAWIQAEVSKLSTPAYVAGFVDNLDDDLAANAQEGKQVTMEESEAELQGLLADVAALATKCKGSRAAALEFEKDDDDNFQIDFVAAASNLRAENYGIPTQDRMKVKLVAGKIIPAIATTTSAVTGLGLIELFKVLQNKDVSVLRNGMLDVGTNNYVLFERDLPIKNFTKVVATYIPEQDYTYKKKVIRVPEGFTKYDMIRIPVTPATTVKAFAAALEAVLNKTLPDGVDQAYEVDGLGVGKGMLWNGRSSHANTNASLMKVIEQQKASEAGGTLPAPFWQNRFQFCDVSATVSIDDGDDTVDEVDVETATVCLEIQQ

[3] = molecular target: AMP-activated protein kinase, AMPK (Homo sapiens) (UniProt P54646+O43741+P54619+Q9UGJ0+Q9Y478+Q13131+Q9UGI9); experiment: AMP-dependent Kinase enzyme assay. An in vitro enzyme assay that detects ADP turnover that is directly proportional to AMPK activity. This uses naive AMPK that is activated during the assay with MK-8722; type: functional; details: 30 µM
[4] = molecular target: Sialic acid-binding Ig-like lectin 9 (Homo sapiens) (UniProt Q9Y336); experiment: Hs-Siglec9 ALPHAscreen SOP 20170721; details: 10 µM
Chain of Sialic acid-binding Ig-like lectin 9 (Homo sapiens) (Q9Y336 whole entry): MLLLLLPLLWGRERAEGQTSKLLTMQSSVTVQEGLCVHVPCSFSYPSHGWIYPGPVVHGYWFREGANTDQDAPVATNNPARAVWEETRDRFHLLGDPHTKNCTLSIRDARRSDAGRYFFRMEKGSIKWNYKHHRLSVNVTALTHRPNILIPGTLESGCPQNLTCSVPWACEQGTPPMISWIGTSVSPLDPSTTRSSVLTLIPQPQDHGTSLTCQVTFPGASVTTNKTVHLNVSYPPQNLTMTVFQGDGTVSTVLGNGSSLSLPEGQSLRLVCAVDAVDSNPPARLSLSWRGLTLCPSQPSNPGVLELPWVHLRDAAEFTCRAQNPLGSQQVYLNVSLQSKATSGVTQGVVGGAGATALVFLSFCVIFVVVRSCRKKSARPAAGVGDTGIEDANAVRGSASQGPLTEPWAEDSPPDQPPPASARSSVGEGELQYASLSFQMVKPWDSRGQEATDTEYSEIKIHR

Trypanosoma cruzi = experiment: Trypanosoma cruzi phosphomannomutase and mannose-1-phosphate guanylyltransferase assay; type: functional; details: 10 µM
[5] = molecular target: T2, Arginase-2, mitochondrial (Homo sapiens) (UniProt P78540); experiment: in vitro enzyme assay to detect the production of urea directly proportional to the activity of Arginase II; type: functional; details: 33.3 µM; also: in the data most compounds retested in dose-response had high values
T2 sequence (whole entry): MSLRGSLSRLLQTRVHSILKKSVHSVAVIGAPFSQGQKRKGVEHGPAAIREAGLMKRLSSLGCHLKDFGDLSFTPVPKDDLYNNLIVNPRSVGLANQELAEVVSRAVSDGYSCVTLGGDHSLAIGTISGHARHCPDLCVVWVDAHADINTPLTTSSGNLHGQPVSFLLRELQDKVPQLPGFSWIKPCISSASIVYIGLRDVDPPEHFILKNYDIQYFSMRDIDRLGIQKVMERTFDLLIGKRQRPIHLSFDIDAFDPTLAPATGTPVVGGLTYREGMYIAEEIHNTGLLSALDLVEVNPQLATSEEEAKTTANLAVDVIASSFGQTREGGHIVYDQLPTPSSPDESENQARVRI

[6] = molecular target: T3, Proteasome subunit beta (Trypanosoma cruzi) (UniProt O96673); experiment: Trypanosoma cruzi proteasome chymotrypsin-like activity (TcProtChymo) assay.; also: in the data most compounds retested in dose-response had high values; type: functional; details: 9.37 µM
T3 sequence (whole entry): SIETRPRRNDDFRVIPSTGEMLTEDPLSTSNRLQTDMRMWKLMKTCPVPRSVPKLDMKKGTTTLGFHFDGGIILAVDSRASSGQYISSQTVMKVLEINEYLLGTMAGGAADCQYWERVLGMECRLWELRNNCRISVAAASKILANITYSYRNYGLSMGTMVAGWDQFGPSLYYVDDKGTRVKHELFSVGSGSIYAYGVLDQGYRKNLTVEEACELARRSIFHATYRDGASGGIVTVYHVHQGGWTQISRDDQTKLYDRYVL

Homo sapiens = species on record: Homo sapiens; experiment: To identify inhibition of the IFN signalling (Jak-Stat) pathway via expression of an eGFP reporter gene under the control of an IFN-stimulated response element (ISRE) containing MxA promoter.; type: functional; details: 30 µM
[7] = molecular target: T4, Tyrosyl-tRNA synthetase, putative (Trypanosoma cruzi (strain CL Brener)) (UniProt Q4DSP6); experiment: Trypanosoma cruzi tyrosyl tRNA synthetase (TcYRS) _High Tyrosine SOP; type: functional; details: 30 µM; also: in the data most compounds retested in dose-response had high values
T4 sequence (whole entry): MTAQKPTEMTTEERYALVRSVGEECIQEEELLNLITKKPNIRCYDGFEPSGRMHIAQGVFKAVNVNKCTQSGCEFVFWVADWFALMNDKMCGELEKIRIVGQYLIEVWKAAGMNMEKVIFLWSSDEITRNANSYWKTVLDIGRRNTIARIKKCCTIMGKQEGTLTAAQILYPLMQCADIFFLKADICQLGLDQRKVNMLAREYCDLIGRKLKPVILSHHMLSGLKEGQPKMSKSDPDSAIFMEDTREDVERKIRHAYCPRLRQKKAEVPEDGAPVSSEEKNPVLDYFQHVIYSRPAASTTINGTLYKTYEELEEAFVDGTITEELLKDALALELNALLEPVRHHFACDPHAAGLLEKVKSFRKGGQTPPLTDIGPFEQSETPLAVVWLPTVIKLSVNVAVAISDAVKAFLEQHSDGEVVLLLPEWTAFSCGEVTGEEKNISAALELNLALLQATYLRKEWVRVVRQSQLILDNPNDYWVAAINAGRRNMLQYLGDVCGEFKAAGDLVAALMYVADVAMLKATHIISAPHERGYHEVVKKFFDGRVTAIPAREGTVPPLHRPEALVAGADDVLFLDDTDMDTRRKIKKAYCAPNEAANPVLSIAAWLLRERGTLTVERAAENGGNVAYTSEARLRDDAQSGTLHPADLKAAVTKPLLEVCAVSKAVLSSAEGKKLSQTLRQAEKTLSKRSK

[8] = molecular target: T4, Tyrosyl-tRNA synthetase, putative (Trypanosoma cruzi (strain CL Brener)); experiment: Trypanosoma cruzi tyrosyl tRNA synthetase (TcYRS) SOP; type: functional; details: 30 µM
[9] = molecular target: Chromo domain-containing protein 1 (Saccharomyces cerevisiae (strain ATCC 204508 / S288c) (Baker's yeast)) (UniProt P32657); experiment: ScCHD-1 Enzyme Inhibition Assay; type: functional; details: 30 µM; also: in the data most compounds retested in dose-response had high values
Chain of Chromo domain-containing protein 1 (Saccharomyces cerevisiae (strain ATCC 204508 / S288c) (Baker's yeast)) (P32657 whole entry, the tested form may be a part): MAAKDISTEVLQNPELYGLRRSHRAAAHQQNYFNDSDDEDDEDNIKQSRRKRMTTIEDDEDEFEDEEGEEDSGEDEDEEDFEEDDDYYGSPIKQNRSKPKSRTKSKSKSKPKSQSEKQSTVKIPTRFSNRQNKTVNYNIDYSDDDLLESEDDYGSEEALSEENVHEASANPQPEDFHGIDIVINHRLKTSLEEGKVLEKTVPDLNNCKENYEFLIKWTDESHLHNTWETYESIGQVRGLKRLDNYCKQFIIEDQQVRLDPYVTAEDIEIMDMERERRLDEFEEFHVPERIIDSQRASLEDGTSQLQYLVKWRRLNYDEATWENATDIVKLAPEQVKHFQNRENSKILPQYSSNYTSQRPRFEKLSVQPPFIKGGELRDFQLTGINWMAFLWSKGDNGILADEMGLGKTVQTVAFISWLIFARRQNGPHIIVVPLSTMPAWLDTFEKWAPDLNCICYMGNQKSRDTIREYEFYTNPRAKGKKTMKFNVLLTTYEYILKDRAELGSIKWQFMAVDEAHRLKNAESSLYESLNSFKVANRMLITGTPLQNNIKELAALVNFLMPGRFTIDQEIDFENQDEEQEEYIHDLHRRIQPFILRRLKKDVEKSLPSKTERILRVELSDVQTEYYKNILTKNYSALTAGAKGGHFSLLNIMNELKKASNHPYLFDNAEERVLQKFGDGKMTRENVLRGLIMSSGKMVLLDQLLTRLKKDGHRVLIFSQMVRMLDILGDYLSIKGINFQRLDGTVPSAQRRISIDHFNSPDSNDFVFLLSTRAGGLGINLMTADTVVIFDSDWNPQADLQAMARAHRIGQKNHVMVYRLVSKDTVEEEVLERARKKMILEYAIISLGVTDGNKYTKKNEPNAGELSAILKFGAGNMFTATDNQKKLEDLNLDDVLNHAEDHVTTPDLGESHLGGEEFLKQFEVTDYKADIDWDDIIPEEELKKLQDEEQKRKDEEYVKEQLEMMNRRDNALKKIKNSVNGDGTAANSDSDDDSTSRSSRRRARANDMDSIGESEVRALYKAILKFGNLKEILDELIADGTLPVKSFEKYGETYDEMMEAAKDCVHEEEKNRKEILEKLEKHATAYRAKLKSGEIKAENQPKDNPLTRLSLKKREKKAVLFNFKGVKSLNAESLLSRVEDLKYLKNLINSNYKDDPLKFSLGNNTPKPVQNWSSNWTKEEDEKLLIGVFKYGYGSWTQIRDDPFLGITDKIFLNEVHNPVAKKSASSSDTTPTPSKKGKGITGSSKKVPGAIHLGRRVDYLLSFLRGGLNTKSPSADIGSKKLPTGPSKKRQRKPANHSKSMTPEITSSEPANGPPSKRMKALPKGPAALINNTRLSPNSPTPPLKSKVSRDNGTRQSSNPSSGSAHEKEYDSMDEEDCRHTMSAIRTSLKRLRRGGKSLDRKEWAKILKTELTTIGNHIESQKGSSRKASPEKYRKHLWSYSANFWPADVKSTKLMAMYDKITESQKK

| SMILES | Percent Effect [1] | Percent Effect [2] | Percent Effect [3] | Percent Effect [4] | Percent Effect (Trypanosoma cruzi) | Percent Effect [5] | Percent Effect [6] | Percent Effect (Homo sapiens) | Percent Effect [7] | Percent Effect [8] | Percent Effect [9] |
| --- | --- | --- | --- | --- | --- | --- | --- | --- | --- | --- | --- |
| Cc1ccc(C(=O)NCC2(O)CCOCC2)cc1Br | -4.53% | 5.41% | 0.131% | 12.8% | -0.772% | -2.38% | 7.07% | 19% | 4.76% | 7.32% | -2.67% |
| Cc1cccc(C(=O)NCCCN2CCN(c3ccccc3)CC2)c1 | -2.4% | 10.4% | -2.04% | -11.3% | -7% | 5.81% | 12.7% | 13.6% | 1.06% | 8.97% | -9.93% |
| CCCNC(=O)c1cc2c([nH]c1=O)CC(c1cccs1)CC2=O (stereo unspecified) | 0.191% | 14.7% | 13.3% | 3.54% | 3.34% | -0.88% | 7.58% | 21% | -4.23% | 12.8% | -7.37% |
| Cn1cc(N2CC3(CCN(CC4CCOCC4)CC3)OCC2=O)cn1 | -1.91% | 9.33% | 1.65% | 6.72% | -0.197% | 2.99% | 19.8% | 17.2% | 4.23% | 12.8% | -4.82% |
| COc1ccc([C@@H]2CN(C(=O)CCC(F)(F)F)C[C@H]2NC(C)=O)cc1 | -3.18% | 2.67% | 0.154% | -0.127% | -2.63% | 2.6% | 16.7% | 1.55% | 6.01% | 8.64% | -6.25% |
| CS(=O)(=O)c1ccc(CNC(=O)N2CCC(c3ccccc3)CC2)cc1 | -1.75% | 7.59% | 0.598% | -2.13% | -5.76% | 3.42% | 5% | 8.31% | -3.45% | 1.27% | -6.29% |
| CS(=O)(=O)N1CCc2c(cccc2NC(=O)CC(F)(F)F)C1 | -3.17% | 5.26% | 4.53% | -1.3% | -2.04% | 0% | 11.8% | -9.3% | 4.25% | 10.4% | -6.43% |
| COc1cccc(NC(=O)N(CCO)Cc2ccsc2)c1 | -3.38% | -6.94% | 1.15% | -5.41% | -4.96% | -4.42% | 12.3% | 11.8% | 3.16% | 5.13% | -4.52% |
| O=C(c1ccncc1)N1CCC(c2nc(O)cc(-c3cccnc3)n2)C1 (stereo unspecified) | -0.62% | 21.3% | -34.2% | -1.55% | 3.74% | 26.8% | 8.55% | 17.1% | 8.51% | 11.5% | -5.75% |
| c1ccc(OCCCNCCn2cccn2)cc1 | -4.38% | 1.27% | -0.45% | 4.63% | 4% | -2.8% | 3.94% | -1.21% | 5.21% | 10.1% | -18.9% |
| Cn1cc(C2CC(=O)NC23CCN(c2ncc(F)cn2)CC3)cn1 (stereo unspecified) | 0.954% | 16% | 3.9% | 5.28% | -4.25% | -16.3% | 3.08% | 16.6% | 1.04% | 17.5% | -4.13% |
| N#CC1(C(=O)Nc2ccc(OC(F)F)cc2)CCCC1 | -4.03% | 1.39% | 5.97% | -0.254% | 0.68% | 2.21% | 3.68% | -8.03% | 2.1% | 5.13% | -0.635% |
| O=S(=O)(Nc1cnn(C2CCOCC2)c1)c1c(F)cccc1F | 1.19% | -2.6% | -13.6% | 5.79% | -2.66% | -1.94% | 10.4% | 5.2% | 2.12% | 1.28% | -4.35% |
| COc1cc(C)ccc1OCCC(=O)N1CCCC1Cn1cccn1 (stereo unspecified) | -6.85% | 15.8% | -7.6% | 14.4% | 3.64% | -1.44% | 0.254% | 1.25% | 5.42% | 13.6% | -6.6% |
| Cn1cc(CN2C[C@@H]3COC[C@]3(COc3ccc(C#N)cn3)C2)cn1 | -0.614% | 5.48% | -2.34% | 6.07% | -1.98% | 1.2% | 11.4% | 13.4% | 8.33% | 11.1% | -0.913% |
| COc1ccc(CN2C[C@@H](OCc3ccccn3)[C@H]3COC[C@H]32)cc1 | -4.56% | -8.11% | -0.636% | -1.37% | -3.62% | 6.05% | 20.1% | 22.6% | -1.08% | 12.8% | 2.02% |
